# Source: PubChem BioAssay
# Beta apoptosis: blocks beta cell apoptosis; INS-1E cytokine-induced death, ATP luminescence, 48 h; percent of positive-control rescue, neutral wells zero; protection from apoptosis, % (test concentration not listed); 0.8% of 300,000 active;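 active means Every replicate reaches about 75%, or at least half do and their mean reaches it too, limit read from the data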;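 further: 0% = cytokine-treated negative control wells and 100% = positive control rescue; higher means more ATP so stronger rescue from cytokine killing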
# SKKanGAS inh: blocks kanamycin growth of S. pyogenes SKKanGAS strain. 1.3% of 300,000 active. BacTiter-Glo, 6 h. inhibition, % at 7.5 µM. AID 1662;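 active means mean replicate score, as percent of positive control median, at least 50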;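 further: strain carries kanamycin resistance gene driven by streptokinase promoter and grows in 40 µg/ml kanamycin; loss of luminescence reflects streptokinase promoter inhibition or plain growth inhibition; 0% = median of DMSO wells and 100% = positive control at its reference dose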
# CSC inhib: cancer stem cell inhibition. cancer stem cell-like cells viability, luminescence. inhibition, % at 7.5 µM. 1.1% of 300,000 active. AID 2717; in the data active means inhibition above about 75%; tested in HMLE shEcad cells
# Mdm2-MdmX inh: human Mdm2/MdmX binding inhibition | O15151+Q00987 | 3% of 330,000 active | inhibition, % at 8 µM | SaOS-2 split-luciferase Mdm2/MdmX complementation, luminescence;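 active means inhibition of at least 50% at 8 µM in the primary screen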
# Target sequence (O15151 whole entry, looked up): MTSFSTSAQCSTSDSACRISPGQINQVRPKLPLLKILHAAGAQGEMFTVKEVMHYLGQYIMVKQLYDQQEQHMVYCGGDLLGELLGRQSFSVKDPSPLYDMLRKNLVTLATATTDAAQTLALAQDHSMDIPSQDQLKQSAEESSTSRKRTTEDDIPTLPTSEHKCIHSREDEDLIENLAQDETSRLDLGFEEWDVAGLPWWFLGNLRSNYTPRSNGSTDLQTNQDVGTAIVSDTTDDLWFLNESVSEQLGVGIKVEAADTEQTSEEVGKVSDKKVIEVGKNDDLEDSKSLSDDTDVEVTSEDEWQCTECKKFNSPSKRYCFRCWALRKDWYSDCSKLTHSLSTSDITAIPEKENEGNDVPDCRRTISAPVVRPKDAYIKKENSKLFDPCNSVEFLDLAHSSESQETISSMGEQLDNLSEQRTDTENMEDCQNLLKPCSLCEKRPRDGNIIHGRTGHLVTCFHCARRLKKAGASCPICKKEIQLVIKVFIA
# Target sequence (Q00987 whole entry, looked up): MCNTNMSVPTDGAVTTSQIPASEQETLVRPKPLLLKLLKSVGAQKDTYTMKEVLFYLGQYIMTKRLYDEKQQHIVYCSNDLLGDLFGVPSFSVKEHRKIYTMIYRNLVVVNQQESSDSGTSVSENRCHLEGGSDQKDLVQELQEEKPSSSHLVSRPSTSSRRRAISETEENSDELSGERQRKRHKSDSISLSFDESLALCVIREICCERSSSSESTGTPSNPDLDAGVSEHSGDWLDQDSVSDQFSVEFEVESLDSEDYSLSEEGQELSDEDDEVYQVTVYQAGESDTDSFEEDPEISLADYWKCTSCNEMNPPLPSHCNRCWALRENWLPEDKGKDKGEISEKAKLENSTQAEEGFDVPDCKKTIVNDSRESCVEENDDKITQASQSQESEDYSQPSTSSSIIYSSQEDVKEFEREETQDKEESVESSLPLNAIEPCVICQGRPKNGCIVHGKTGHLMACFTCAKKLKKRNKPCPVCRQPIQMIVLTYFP
# Calb FLC: C. albicans growth modulation with fluconazole | growth inhibition, % (test concentration not listed) | AID 1979 | 0.57% of 300,000 active | C. albicans CaCi-2 (fluconazole-resistant clinical isolate) + fluconazole, Alamar Blue growth, 48 h;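 active means growth inhibition above about 58% in most replicates, limit read from the data, passing the limit was not always enough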;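 further: all wells also contain fluconazole at 8 µg/ml as a sub-toxic cotreatment; 0% = median of DMSO wells and 100% = median of geldanamycin control wells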
# MPTP inh: blocks calcium-induced mitochondrial swelling; 1.4% of 360,000 active; AID 602449; isolated mouse mitochondria, Ca2+ swelling absorbance, 30 min; inhibition, % at 10 µM;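 active means inhibition of 50% or more, scaled per plate between neutral and stimulator controls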;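 further: 0% = DMSO wells given calcium and 100% = 1 mM EGTA wells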
# Rh123 counter: membrane potential counter-screen of mitochondrial pore inhibitors; shares compounds with MPTP inh; isolated mitochondria, Rhodamine 123 fluorescence; inhibition, % at 10 µM; 78% of 5,000 active; AID 624504; in the data active means inhibition above about 22%;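 further: 0% = DMSO vehicle and 100% = positive control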
# MPTP abs DR: dose response confirmation of mitochondrial permeability transition pore inhibitors | 58% of 780 active | shares compounds with MPTP inh | IC50, µM | isolated mitochondria swelling, absorbance; in the data active means IC50 below about 20 µM
# MPTP cs DR: active in counter-screen for permeability transition pore inhibitors. shares compounds with MPTP inh. isolated mitochondria counterscreen, fluorescence read-out. IC50, µM. 49% of 780 active. AID 651564; in the data active means IC50 below about 80 µM
# * marks the source's active call; other numbers are inactive results; i = inactive; · = not tested or not shown. Shown are actives, neighbours in structure and some others; about 5.4% of the full set was active somewhere.
SMILES,Beta apoptosis,SKKanGAS inh,CSC inhib,Mdm2-MdmX inh,Calb FLC,MPTP inh,Rh123 counter,others
CCC1C2Cc3ccc(O)cc3C1(CC)CCN2C (centres undefined),·,·,·,·,·,0,·,
Oc1cc(Cl)c(Cl)c(Cl)c1,·,·,·,·,·,95*,87*,
CC(C)CCNC(=O)c1cc(C(=O)c2cc(F)ccc2O)cn(CCC(C)C)c1=O,-5,47,-6,-6,3,53*,-2,MPTP abs DR=i;MPTP cs DR=5.9*
CCc1ccc(CN2CCN(Cc3ccc(SC)cc3)CC2)cc1,0,6,50,23,-15,56*,-7,MPTP abs DR=i;MPTP cs DR=45*
NP(=O)(OCC(F)(F)F)Oc1ccccc1 (centres undefined),3,-4,15,14,-19,-1,·,
CCCCn1c(NC(=O)c2ccc(Br)o2)c(C(=O)OCC)c2nc3ccccc3nc21,6,·,13,10,·,4,·,
COC(=O)C1=C(c2ccc3ccccc3c2)C[C@@H]2CC[C@H]1N2C(=O)NCCNC(C)=O,-1,·,-12,24,·,-3,·,
Cn1nc(-c2ccc(OCC(=O)N3CCN(Cc4ccccc4)CC3)cc2)c2ccccc2c1=O,35,5,-1,48,38,72*,43*,
CCCCN1C(=O)/C(=C\c2ccco2)C(=O)N(CCc2ccccc2)C1=O,-10,18,-17,-8,3,68*,-6,
O=[N+]([O-])c1ccc(N2CCCC(C(F)(F)F)C2)c2ccncc12 (centres undefined),29,2,-4,40,-14,77*,90*,
CCCCn1c(NS(=O)(=O)c2ccccc2)c(C(=O)OCC)c2nc3ccccc3nc21,-3,23,18,·,·,59*,50*,
N/C(=N\[N+](=O)[O-])N1CCN(C(=O)OC2CCCC2)CC1,6,3,-5,-12,2,1,·,
CS(=O)(=O)c1ccc(C2=C(CNC(=O)c3cccs3)[C@H]3CC[C@@H](C2)N3Cc2ccco2)cc1,·,·,·,·,·,0,·,
Oc1cc(Cl)c(Cl)c(Cl)c1Cl,·,·,·,·,·,79*,99*,
Cc1cccc(CCNCc2cc3cc(C)cc(C)c3[nH]c2=O)c1,1,6,7,-1,15,-2,·,
COc1ccc2nc(/N=C/c3c(O)n(-c4cccc(Cl)c4)c(=O)[nH]c3=O)sc2c1,-11,0,-12,9,1,2,·,
Clc1cccc(N2CCNCC2)c1Cl,·,5,-3,20,1,-4,·,
CCCC(CCC)C(=O)OC[N+](C)(C)CCOC(=O)C(O)(c1ccccc1)C1CCCC1 (centres undefined),-4,6,-12,-17,48,2,·,
CC(=O)c1cn(CCCOc2ccccc2)c2ccccc12,30,-4,·,17,-1,82*,56*,
c1ccc2c(N3CCNCC3)cccc2c1,-13,-2,-6,32,·,70*,-5,MPTP abs DR=19*;MPTP cs DR=>80
O=C1NC(=S)SC1=Cc1ccc(N(CCCl)CCCl)cc1,·,·,·,·,·,53*,67*,
CN(C)C(=O)Oc1ccc(C(=O)c2ccccc2)cc1,1,4,-5,-5,-23,-2,·,
CNC(=O)Oc1cc2c(cc1C(C)(C)C)CCC2,·,·,·,·,·,0,·,
O=C(NC1CN2CCC1CC2)c1ccc(-c2ccc([N+](=O)[O-])cc2)o1 (centres undefined),-4,-16,-15,-4,3,-3,·,
COC(=O)C1=Nc2ccccc2/C1=C\c1c(O)n(-c2cc(OC)ccc2OC)c(=O)[nH]c1=O,0,10,8,12,15,58*,-3,MPTP abs DR=i;MPTP cs DR=>80
SMILES,Beta apoptosis,SKKanGAS inh,CSC inhib,Mdm2-MdmX inh,Calb FLC,MPTP inh,Rh123 counter,others
c1ccc2c(CNC3CCCCCC3)c[nH]c2c1,50,·,3,42,·,71*,-6,MPTP abs DR=8.7*;MPTP cs DR=73*
O=C1N(c2ccc(Cl)cc2)C(c2cccnc2)N2CCCN12 (centres undefined),-4,-12,5,-17,-6,67*,104*,
CC(C)CCNC(=O)c1cc(C(=O)c2cc(Br)ccc2O)cn(CCC(C)C)c1=O,8,6,10,34,-11,93*,7,MPTP abs DR=>100;MPTP cs DR=<2.5*
CN1C2CCC1CC(OC(=O)c1ccc(Cl)cc1)C2 (centres undefined),·,-7,28,26,0,-2,·,
COc1ccc(C(c2nnnn2C(C)(C)C)N2CCC3(CC2)C(=O)NCN3c2ccccc2)cc1 (centres undefined),·,·,·,·,·,0,·,
Cn1cccc1CN1CCN(C(=O)COc2ccccc2)CC1,-1,2,·,2,8,14,·,
CCC(=NCc1ccc2c(c1)OCO2)c1c(O)n(C2CCCCC2)c(=O)[nH]c1=O,17,10,19,25,-1,78*,68*,
N#C/C(N)=C(/N)C#N,-3,·,-12,12,·,-1,·,
CC(C)CN1Cc2cc(-c3ccccc3)ccc2-n2nncc2C1,·,·,·,·,·,1,·,
COc1ccc2c(c1)C13CCN(C)C(C2)C1CCC1(C3)OCCO1 (centres undefined),·,·,·,·,·,-1,·,
Nc1c2c(nc3sc4c(c13)CCCCC4)CCCC2,3,-3,10,-29,-12,88*,80*,
O=C(CF)NC(NC(=S)Nc1cccc([N+](=O)[O-])c1)C(Cl)(Cl)Cl (centres undefined),-6,13,-4,4,-7,79*,92*,
O=C1NC(=O)C(=Cc2ccc(-c3ccccc3[N+](=O)[O-])o2)C(=O)N1,-2,1,20,3,-4,51*,47*,
CN(C)CCOc1ccc(/C(=C(/CCCl)c2ccccc2)c2ccccc2)cc1,·,101*,·,3,·,106*,-16,MPTP abs DR=6.7*;MPTP cs DR=41*
Cc1nc2ccccc2c(=O)n1-c1ccc(Cl)cc1[N+](=O)[O-],-16,-4,-3,12,3,0,·,
O=C(c1ccccc1F)N1C[C@H]2C[C@@H](C1)c1cccc(=O)n1C2,1,-1,1,24,0,0,·,
COc1ccc2c(c1)[C@@]13CCC=C[C@H]1[C@@H](C2)NCC3,1,·,-10,22,·,55*,-6,MPTP abs DR=i;MPTP cs DR=>80
N#Cc1ccccc1OCC(=O)N1CCN(CC(=O)Nc2ccc(F)cc2)CC1,·,·,·,10,·,-1,·,
Cc1cc2c(C(C)C)c(O)c(O)c(C=O)c2c(O)c1-c1c(C)cc2c(C(C)C)c(O)c(O)c(C=O)c2c1O,·,·,·,·,·,85*,19,
O=C(Cc1ccccc1)N1CCN(Cc2cccc(Cl)c2)CC1,2,-5,37,2,-3,4,·,
O=C(Nc1ccc(Cl)cc1)OC1CN2CCC1CC2 (centres undefined),-10,-5,18,-23,3,78*,93*,
